Publication PMC4336329 (PLoS ONE, 2015)
The campaign covered roughly 310,000 compounds. About 14,000 (4.5%) showed an effect of 50% or more. The effect is printed as a negative number. Shown is part of a subset that was picked to be rich in strong results.

Each compound was assayed against human ether-à-go-go-related gene (hERG) potassium channel (human, UniProt Q12809) (assay: primary screen, population patch clamp on CHO cells stably expressing hERG; higher = less effect of the substance).
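Note: peak tail current of the secondary pulse compared with the same well before compound.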

Chain of human ether-à-go-go-related gene (hERG) potassium channel (Q12809 whole entry, looked up): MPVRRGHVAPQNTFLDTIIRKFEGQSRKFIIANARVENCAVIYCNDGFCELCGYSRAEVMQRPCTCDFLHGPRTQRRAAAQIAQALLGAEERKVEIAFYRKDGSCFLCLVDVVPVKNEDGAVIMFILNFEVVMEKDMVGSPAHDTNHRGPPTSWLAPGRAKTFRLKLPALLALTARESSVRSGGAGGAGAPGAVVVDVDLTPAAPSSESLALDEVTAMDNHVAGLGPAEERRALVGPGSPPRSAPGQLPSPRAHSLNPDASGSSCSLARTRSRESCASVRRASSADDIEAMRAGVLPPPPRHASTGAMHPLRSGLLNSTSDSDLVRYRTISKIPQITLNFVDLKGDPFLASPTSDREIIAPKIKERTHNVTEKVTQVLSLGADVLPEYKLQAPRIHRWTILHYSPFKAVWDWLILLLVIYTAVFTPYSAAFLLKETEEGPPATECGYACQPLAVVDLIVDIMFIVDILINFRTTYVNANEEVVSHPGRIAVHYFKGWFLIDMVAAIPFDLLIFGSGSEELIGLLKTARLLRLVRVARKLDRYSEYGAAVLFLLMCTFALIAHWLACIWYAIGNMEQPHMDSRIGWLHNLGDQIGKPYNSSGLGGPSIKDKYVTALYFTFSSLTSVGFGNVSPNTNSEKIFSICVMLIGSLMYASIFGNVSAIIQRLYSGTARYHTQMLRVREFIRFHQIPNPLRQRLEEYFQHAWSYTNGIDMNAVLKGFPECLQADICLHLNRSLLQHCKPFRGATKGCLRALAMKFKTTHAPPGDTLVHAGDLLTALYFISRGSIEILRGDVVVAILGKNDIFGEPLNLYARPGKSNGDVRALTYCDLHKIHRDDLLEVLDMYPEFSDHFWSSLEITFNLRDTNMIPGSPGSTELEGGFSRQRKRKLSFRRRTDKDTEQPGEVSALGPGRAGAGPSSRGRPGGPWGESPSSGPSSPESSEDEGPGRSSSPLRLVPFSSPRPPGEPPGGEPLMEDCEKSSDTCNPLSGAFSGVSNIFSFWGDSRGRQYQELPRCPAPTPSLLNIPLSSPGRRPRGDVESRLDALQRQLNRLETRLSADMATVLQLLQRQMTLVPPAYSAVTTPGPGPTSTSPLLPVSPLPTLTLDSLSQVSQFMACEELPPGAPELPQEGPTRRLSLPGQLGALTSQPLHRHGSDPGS

Structure (SMILES) | hERG current change (%, negative = inhibition) at 10uM
O=C(NCc1ccc2c(c1)OCO2)c1ccc(CS(=O)Cc2cccc(Cl)c2)o1 (stereo not shown) | -23.6%
COc1ccc(CCNC(=O)Cn2nnc3ccccc3c2=O)cc1 | 9.17%
COc1ccc(N2CC(O)(c3ccc(OC(F)F)cc3)[N+]3=C2CCCC3)cc1.[Br-] (stereo not shown) | -70%
COc1ccc(-c2[nH]ncc2CN(C)CCN2CCOCC2)cc1F | 16.6%
O=C(CCn1cccn1)N1CCCC(N2CCN(c3cccc(Cl)c3)CC2)C1 (stereo not shown) | -54.1%
CC(=O)N(C)C1(c2nnnn2CCOC(=O)Nc2cccc3ccccc23)CCCC1 | 0.969%
CN(c1ccccc1)S(=O)(=O)c1ccc(Cl)c(C(=O)NC2=NCCS2)c1 | 9.14%
COc1cccc(C(=O)Nc2ccc(NC(=O)c3ccco3)cn2)c1 | -15.1%
CNCCCOc1ccc(Cl)cc1C(C)(C)C.O=C(O)C(=O)O | -20.6%
Cc1ccc(S(=O)(=O)Cc2ccc(C(=O)N3CCN(c4ccc(F)cc4)CC3)o2)cc1 | -69.5%
COc1ccc(-c2cc(=O)oc3c(C)c(OCC(=O)NCCCn4ccnc4)ccc23)cc1 | -63.8%
CCc1ccc(NC(=O)c2cc(-c3ccc(OC)cc3)on2)cc1 | -0.467%
COc1ccc(CN2CCCCCC2)cc1 | -10.9%
O=C(c1cccc(F)c1)N1CCN(Cc2ccco2)CC1 | 4.78%
O=C(Nc1ccccc1N1CCCC1)c1ccc([N+](=O)[O-])cc1Cl | -21.5%
O=C(COc1ccc(Br)cc1Cl)NC1CCCCC1 | 9.84%
CCOC(CNC(=O)c1ccc2nc(N3CCC(C)CC3)sc2c1)OCC | 10.6%
COc1ccccc1N1CCN(S(=O)(=O)CCNC(=O)C2CCCCC2)CC1 | -20.7%
CC#CC(=O)N1CCC(CCc2ccccc2)(C(=O)OCC)CC1 | -61.4%
CCN(C(=O)COC(=O)c1ccccc1NC(=O)c1ccco1)C1CCS(=O)(=O)C1 (stereo not shown) | -72.1%

Structure (SMILES) | hERG current change (%, negative = inhibition) at 10uM
CCn1c(=O)cc(SCC(=O)Nc2ccc(OC)c(OC)c2)c2ccccc21 | -4.7%
O=S(=O)(NCCN1CCCC1)c1ccc(Cl)cc1 | 10.3%
COC(=O)c1[nH]c2ccc(C)cc2c1NC(=O)NC1CCCCC1 | 8.55%
COc1ccc(F)cc1C(=O)C1CCCN(Cc2cnc(C)s2)C1 (stereo not shown) | -21%
COC(=O)c1ccc(COC(=O)Cc2n[nH]c(=O)c3ccccc23)cc1 | -1.24%
CC(=O)c1cc(CN2CCC(n3nccc3NC(=O)c3ccccc3)CC2)cs1 | -10.9%
CCN(CC(=O)Nc1ccc(NC(C)=O)cc1)C(=O)c1cc(-c2ccccc2)nn1-c1ccccc1 | 8.43%
Cc1[nH]n(-c2ccc([N+](=O)[O-])cc2)c(=O)c1C=NCCc1c[nH]c2ccccc12 | 13.2%
Cc1nnc(Nc2ccc(O)cc2)[nH]c1=O | 27.7%
O=C(CSc1ccc2c(c1)OCCO2)NCCc1ccc(Cl)cc1Cl | -8.94%
Cc1cc(C(=O)Nc2nc3c(s2)CCCC3)no1 | -16.8%
O=C(O)c1csc(Cc2ccccc2)n1 | 15.1%
O=C(c1cc(C(=O)NCc2ccccc2)c(=O)n(Cc2ccccc2)c1)c1cc(Cl)ccc1O | -0.908%
COC(=O)Cc1ccc(NC(=O)c2ccc3c(c2)C(=O)N(Cc2ccco2)C3=O)cc1 | -2.43%
c1ccc(CN2CCC(N3CCN(Cc4ccc5c(c4)OCO5)CC3)CC2)cc1 | -39.8%
O=C(Cc1ccc(Cl)c(Cl)c1)Nc1cccc2ncccc12 | 20.2%
CCCSc1nnc(CNS(=O)(=O)c2ccc(C)cc2)n1C | 8.4%
Cc1ccc(C(=O)NC2CCN(CC(=O)Nc3cccc([N+](=O)[O-])c3)CC2)cc1 | -71.4%
O=C(Nc1ccc(Cl)cc1)C1CCCN1C(=O)NCc1ccccc1 (stereo not shown) | 10.2%
O=C(CSc1cn(CCNC(=O)c2ccccc2)c2ccccc12)NCC1CCCO1 (stereo not shown) | -10.9%

Structure (SMILES) | hERG current change (%, negative = inhibition) at 10uM
CCN(Cc1ccncc1)C(=O)c1cc(COc2ccc(F)cc2F)on1 | -36%
Cc1ccc(OCCC(=O)OCC(=O)Nc2cc(S(=O)(=O)N(C)C)ccc2C)cc1 | -26.6%
COc1ccccc1NC(=O)c1cc(=O)[nH]c2ccccc12 | 33.4%
CN(CCCNC(=O)c1cccn2c(=O)c3ccccc3nc12)Cc1ccccc1 | -74.1%
Cc1ccc(S(=O)(=O)N2CCOCC2)cc1C(=O)N1CC(C)OC(C)C1 (stereo not shown) | 15.1%
Cc1ccc(NC(=O)Cc2ccc(Cl)c(Cl)c2)cc1S(=O)(=O)N(C)C | 7.88%
Clc1ccc(-c2nc3ccncc3[nH]2)cc1 | -17.3%
CN1/C(=C\C=C(C#N)C#N)C(C)(C)c2ccccc21 | 11.5%
O=C1CSc2ccc(C(=O)Nc3cccc(S(=O)(=O)Nc4ccc(Br)cc4)c3)cc2N1 | 15%
COc1ccc(OCCCC(=O)Nc2nncs2)cc1 | 0.955%
CN(C)S(=O)(=O)c1cccc(NC(=O)c2cccc(S(=O)(=O)N3CCc4ccccc43)c2)c1 | -4.62%
Cc1nc(Cc2nnc(SCC(=O)N3CCN(c4ccc(F)cc4)CC3)o2)cs1 | -50.9%
O=C(NCCO)Nc1ccc(Cl)cc1 | 27.7%
C=CCNc1nc(-c2c(C)nc3sccn23)cs1 | -10.1%
CCCS(=O)(=O)N1CCC(C(=O)N2CCC(Cc3ccccc3)CC2)CC1 | -63%
O=C(c1ccc([N+](=O)[O-])cc1)N1CCCC1 | 4.5%
CCCCn1c(CCC)nc([N+](=O)[O-])c1Sc1ccc(Cl)cn1 | -53.2%
CCCn1[nH]cc(SC)c(=O)c1=O | -5.83%
